Read-out in test [1]: Interleukin-8 (IL8), CXCL8 (gene 3576)
Nature of the test: BSK_BF4T_IL8: BioMAP Diversity Plus: BF4T Assay for Interleukin-8 (IL8) Biomarker Activity (AID 2284263). Particulars: primary human bronchial epithelial cells with fibroblasts. The method, boiled down: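 Human bronchial epithelial cells with dermal fibroblasts co-culture; IL-8 measured by ELISA 24 hours after dosing, fitted vs DMSO. Cytotoxicity tracked in parallel cultures by SRB total-protein staining.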

Read-out in test [2]: Interleukin-1 alpha (IL1a), IL1A (gene 3552)
The test can be described thus: BSK_BF4T_IL1a: BioMAP Diversity Plus: BF4T Assay for Interleukin-1 alpha (IL1a) Biomarker Activity (AID 2284264). Particulars: primary human bronchial epithelial cells with fibroblasts. The method, boiled down:
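Human bronchial epithelial cells co-cultured with dermal fibroblasts, dosed and read at 24 h. Secreted/surface IL-1α quantified by ELISA; gain-of-signal fitted relative to DMSO baseline. Parallel SRB total-protein staining tracked cytotoxicity.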

Read-out in test [3]: Decorin, DCN (gene 1634)
Nature of the test: BSK_MyoF_Decorin: BioMAP Diversity Plus: MyoF Assay for Decorin Biomarker Activity (AID 2284265). Particulars: primary human lung fibroblasts. The procedure, abridged: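 ELISA readout of decorin, 24 h post-dosing; primary human lung fibroblast (MyoF) culture; gain-of-signal fit vs DMSO baseline.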

Read-out in test [4]: KRT18 (gene 3875)
Nature of the test: BSK_BF4T_Keratin818: BioMAP Diversity Plus: BF4T Assay for Keratin 818 Biomarker Activity (AID 2284266). Particulars: primary human bronchial epithelial cells with fibroblasts. The method, boiled down:
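Co-culture of human bronchial epithelial cells and dermal fibroblasts, chemical exposure 24 h. Keratin 8/18 measured by ELISA; positive-direction fit vs DMSO. SRB total protein run in parallel cultures for cytotoxicity.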

Test [5] is described as follows: BSK_MyoF_SRB: Viability Assessment in the BioMAP Diversity Plus: MyoF Assay (AID 2284267).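 Further: total protein by SRB absorbance in parallel cultures as cytotoxicity measure.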 Particulars: primary human lung fibroblasts. The procedure, abridged:
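Human lung fibroblasts dosed with chemical and assessed 24 h later for overt cytotoxicity in parallel cultures. Total protein quantified by sulforhodamine B staining (0.1% SRB after 10% TCA fixation), read at 560 nm, analysed in positive direction versus DMSO baseline.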

Read-out in test [6]: Matrix Metallopeptidase 1 (MMP1), MMP1 (gene 4312)
The test can be described thus: BSK_MyoF_MMP1: BioMAP Diversity Plus: MyoF Assay for Matrix Metallopeptidase 1 (MMP1) Biomarker Activity (AID 2284268). Particulars: primary human lung fibroblasts. The procedure, abridged: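 Cells: human lung fibroblasts. Exposure: 24 h chemical dosing. Detection: ELISA for MMP1. Analysis: upward fitting against DMSO negative control.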

Read-out in test [7]: TIMP metallopeptidase inhibitor 1 (TIMP1), TIMP1 (gene 7076)
The test can be described thus: BSK_MyoF_TIMP1: BioMAP Diversity Plus: MyoF Assay for TIMP metallopeptidase inhibitor 1 (TIMP1) Biomarker Activity (AID 2284269). Particulars: primary human lung fibroblasts. The method, boiled down: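 Primary human lung fibroblasts, MyoF multiplex system; chemical exposure 24 h; TIMP-1 by ELISA; positive fitting direction vs DMSO control.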

Read-out in test [8]: Matrix Metallopeptidase 1 (MMP1), MMP1 (gene 4312)
Nature of the test: BSK_BF4T_MMP1: BioMAP Diversity Plus: BF4T Assay for Matrix Metallopeptidase 1 (MMP1) Biomarker Activity (AID 2284270). Particulars: primary human bronchial epithelial cells with fibroblasts. The method, boiled down:
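Co-culture of human bronchial epithelial cells and dermal fibroblasts; MMP-1 levels measured by ELISA 24 hours after chemical dosing, relative to DMSO. Cytotoxicity checked in parallel cultures by SRB total-protein staining.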

Read-out in test [9]: Matrix Metallopeptidase 3 (MMP3), MMP3 (gene 4314)
The test can be described thus: BSK_BF4T_MMP3: BioMAP Diversity Plus: BF4T Assay for Matrix Metallopeptidase 3 (MMP3) Biomarker Activity (AID 2284271). Particulars: primary human bronchial epithelial cells with fibroblasts. The procedure, abridged: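 Co-culture of human bronchial epithelial cells and dermal fibroblasts dosed 24 h; MMP-3 measured by ELISA, positive-direction fit versus DMSO. Cytotoxicity tracked by SRB total-protein staining (560 nm) in parallel cultures.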

Read-out in test [10]: Plasminogen Activator Inhibitor-1 (PAI1), SERPINE1 (gene 5054)
Nature of the test: BSK_BF4T_PAI1: BioMAP Diversity Plus: BF4T Assay for Plasminogen Activator Inhibitor-1 (PAI1) Biomarker Activity (AID 2284273). Particulars: primary human bronchial epithelial cells with fibroblasts. The method, boiled down:
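Co-culture of human bronchial epithelial cells and dermal fibroblasts exposed to compound for 24 h. PAI-1 measured by ELISA; activity fitted in positive direction versus DMSO. Parallel SRB staining assessed overt cytotoxicity.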

Read-out in test [11]: Matrix Metallopeptidase 9 (MMP9), MMP9 (gene 4318)
The test can be described thus: BSK_BF4T_MMP9: BioMAP Diversity Plus: BF4T Assay for Matrix Metallopeptidase 9 (MMP9) Biomarker Activity (AID 2284276). Particulars: primary human bronchial epithelial cells with fibroblasts. The method, boiled down: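 Co-culture of human bronchial epithelial cells and dermal fibroblasts dosed for 24 h; MMP-9 quantified by ELISA and fitted upward versus DMSO. Cytotoxicity monitored in parallel cultures by SRB total-protein staining at the biomarker time point.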

Read-out in test [12]: Interleukin-8 (IL8), CXCL8 (gene 3576)
Nature of the test: BSK_IMphg_IL8: BioMAP Diversity Plus: IMphg Assay for Interleukin-8 (IL8) Biomarker Activity (AID 2284277). Particulars: primary human endothelial cells with macrophages. The procedure, abridged:
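Co-culture of human venular endothelial cells and macrophages exposed to chemicals for 24 h; IL-8 quantified by ELISA and compared against the DMSO baseline, with SRB total-protein staining in parallel cultures for cytotoxicity.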

Read-out in test [13]: Intercellular Adhesion Molecule 1 (ICAM1), ICAM1 (gene 3383)
Nature of the test: BSK_BE3C_ICAM1: BioMAP Diversity Plus: BE3C Assay for Intercellular Adhesion Molecule 1 (ICAM1) Biomarker Activity (AID 2284278).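 Further: cell-surface ICAM-1 protein level quantified by ELISA.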 Particulars: primary human bronchial epithelial cells. The procedure, abridged:
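Primary human bronchial epithelial cells were exposed to compound for 24 h, after which cell-surface ICAM-1 was quantified by ELISA. Activity was fitted in the gain-of-signal direction against DMSO as negative control and baseline.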

Read-out in test [14]: Interferon-inducible T-cell alpha chemoattractant (ITAC), CXCL11 (gene 6373)
Nature of the test: BSK_BE3C_ITAC: BioMAP Diversity Plus: BE3C Assay for Interferon-inducible T-cell alpha chemoattractant (ITAC) Biomarker Activity (AID 2284279). Particulars: primary human bronchial epithelial cells. The method, boiled down:
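Steps: dose human bronchial epithelial cells with chemical; incubate 24 h; measure I-TAC by ELISA; fit endpoint in positive direction against DMSO control. Cytotoxicity was checked in parallel cultures by SRB staining at harvest.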

Read-out in test [15]: KRT18 (gene 3875)
Nature of the test: BSK_BE3C_Keratin818: BioMAP Diversity Plus: BE3C Assay for Keratin 818 Biomarker Activity (AID 2284282). Particulars: primary human bronchial epithelial cells. The procedure, abridged:
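Human primary bronchial epithelial cells in the BE3C system were exposed to test chemical for 24 h, then Keratin 8/18 was quantified by ELISA. Activity was fitted in the positive direction against DMSO as negative control and baseline.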

Read-out in test [16]: urokinase Plasminogen Activator (uPA), PLAU (gene 5328)
Nature of the test: BSK_BF4T_uPA: BioMAP Diversity Plus: BF4T Assay for urokinase Plasminogen Activator (uPA) Biomarker Activity (AID 2284275). Particulars: primary human bronchial epithelial cells with fibroblasts. The procedure, abridged: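 Co-culture of human bronchial epithelial cells and dermal fibroblasts; uPA quantified by ELISA 24 hours after dosing, fitted relative to DMSO. Parallel SRB total-protein staining assessed overt cytotoxicity.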

Read-out in test [17]: Epidermal growth factor receptor (EGFR), EGFR (gene 1956)
Nature of the test: BSK_BE3C_EGFR: BioMAP Diversity Plus: BE3C Assay for Epidermal growth factor receptor (EGFR) Biomarker Activity (AID 2284281). Particulars: primary human bronchial epithelial cells. The method, boiled down:
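Compound is added to human bronchial epithelial cells, cells incubate 24 h, then EGFR is detected by ELISA. Values reflect positive-direction fitting relative to DMSO.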

Read-out in test [18]: Tissue plasminogen activator (tPA), PLAT (gene 5327)
Nature of the test: BSK_BF4T_tPA: BioMAP Diversity Plus: BF4T Assay for Tissue plasminogen activator (tPA) Biomarker Activity (AID 2284272). Particulars: primary human bronchial epithelial cells with fibroblasts. The method, boiled down: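 tPA level quantified by ELISA at 24 h post-treatment in bronchial epithelial/dermal fibroblast co-cultures, gain of signal scored against DMSO baseline. Parallel cultures stained with 0.1% SRB (560 nm) to flag overt cytotoxicity.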

A short description of test [19]: BSK_BF4T_SRB: Viability Assessment in the BioMAP Diversity Plus: BF4T Assay (AID 2284274). Particulars: primary human bronchial epithelial cells with fibroblasts. The procedure, abridged: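 Co-culture of human bronchial epithelial cells and dermal fibroblasts (BioMAP BF4T) exposed 24 h. Total protein by sulforhodamine B staining (0.1% SRB after 10% TCA fixation, 560 nm) in parallel cultures; fitted vs DMSO.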

Values joined by “and” are separate entries in the source; they are usually repeats but may differ in a detail not shown here. Equal entries are not always repeated. Some compounds were tested as several samples or in several runs, with calls that do not always agree. Active and inactive are the calls of the source. How the source made its calls: active means hit-call score of the fitted dose curve at least 0.9, where 1 is the maximum; inactive means score below 0.9.

On to `FC1CC(F)(F)C(F)(F)C1(F)F` (stereo unspecified), for which the result in test [1], in test [2], in [3], in test [4], in test [5] and in test [6] was inactive. The result in test [7], in [8], in test [9], in [10], in [11] and in test [12] was inactive. In addition, the result in test [13], in test [14] and in [15] was inactive.

Take `O=C(O)C(F)(F)C(F)(F)C(F)(F)C(F)(F)C(F)(F)C(F)(F)C(F)(F)C(F)(F)Cl`: the AC50 was 51.9 µM (active) and 50.3 µM (active) in test [1]; 45.2 µM (active) and 44 µM (active) in test [2]; 21.3 µM (active) in [3]; 45 µM (active) and 49.7 µM (active) in test [4]; 30.9 µM (active) and 35.5 µM (active) in [5]; 51.5 µM (active) in test [6]. Further, the concentration at half-maximal activity (AC50) in [7] is 30 µM (active) and 47.9 µM (active); in [8], 48.7 µM (active) and 55 µM (active); in test [10], 44.8 µM (active) and 42.7 µM (active); in [16], 45.3 µM (active) and 46.1 µM (active); in test [11], 37.1 µM (active) and 30 µM (active); in test [14] it was 40.8 µM (active) and 23.3 µM (active). Moreover, the AC50 was 13.6 µM (active) and 11.5 µM (active) in test [17]; 48.7 µM (active) and 56 µM (active) in test [15]. In addition, the result in test [3], in test [6] and in test [12] was inactive.

Consider `FC(F)(F)C(F)(F)C(F)(F)C(F)(F)C(F)(F)C(F)(F)C(F)(F)I`, for which the outcome in test [2], in test [3], in [4], in test [7], in test [8] and in [18] was inactive. Besides, the result in test [10], in [19], in test [11], in test [12], in [14] and in test [15] was inactive. Besides, the AC50 in test [5] is 4.81 µM (active) and 4.71 µM (active); in test [6], 2.4 µM (active) and 2.55 µM (active).

One may read the AC50 as the concentration giving half of the maximal activity seen.

The record behind these values is PubChem BioAssay (EPA / NIEHS).
